This is an account of results in PubChem BioAssay (NCATS).

Inconclusive results are not listed. A number with no mark means an inactive call. The call rests on the fitted dose curve; in most records, active means well fitted inhibition curve with a large enough effect; inconclusive means small, poorly fitted or top-dose-only effect; inactive means flat fitted curve, though single readings scatter.

For this assay, the target named is Aldehyde dehydrogenase, mitochondrial (Homo sapiens) (UniProt P05091). The assay is described as follows: qHTS for Inhibitors of the Aldehyde Dehydrogenase Family (ALDH2) Primary screen (AID 2061308).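 Further: plate controls were vehicle for no effect and reference inhibitor for full effect; nearly all actives have a fitted effect of over 55% in size.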 As to conditions: ALDH2 enzyme inhibition qHTS, 1536-well; series mostly up to 56 µM; activity change, negative = inhibition: at the top concentration.
Take `CCC(C)n1cc(C)c2c(C(=O)NCc3c(C)cc(C)[nH]c3=O)cc(-c3ccc(N4CCNCC4)nc3)cc21` (stereo unspecified): the “activity change, negative = inhibition” value was 0.266%.

`O=C(NCc1ccccc1)c1ccc2c(=O)n(-c3cccc(C(F)(F)F)c3)c(=S)[nH]c2c1`: the “activity change, negative = inhibition” value was -4.12%. To `O=C(c1c2ccccc2cc2ccccc12)N1CCC(N2CCC[C@@H](C(=O)N3CCOCC3)C2)CC1` belongs -5.22%; to `C[C@@H]1C(=O)O[C@H]2[C@@H](O)C34[C@H]5C[C@@H](C(C)(C)C)C36[C@@H](OC(=O)[C@@H]6O)O[C@@]4(C(=O)O5)[C@@]12O` (stereo partly specified), -10.5%. The figure for `CO[C@H]1C=CO[C@@]2(C)Oc3c(C)c(O)c4c(O)c(c5c(c4c3C2=O)NC2(CCN(CC(C)C)CC2)N=5)=NC(=O)C(C)=CC=C[C@H](C)[C@H](O)[C@@H](C)[C@@H](O)[C@@H](C)[C@H](OC(C)=O)[C@H]1C` is 0.0424%. The figure for `Cc1onc(-c2c(Cl)cccc2Cl)c1CC(=O)NCc1ccc(OCC(F)(F)F)nc1` is -3.66%.

As to `O=c1cc(N2CCOCC2)nc2c3ccccc3ccn12`, the “activity change, negative = inhibition” value is 0.948%. The figure for `CCO[C@H]1CN(C2CCC(O)(c3ccc4c(c3)OCO4)CC2)C[C@@H]1NC(=O)CNC(=O)c1cccc(C(F)(F)F)c1` (stereo partly specified) is 3.2%; for `CCCSc1nc(NC2CC2c2ccc(F)c(F)c2)c2nnn(C3CC(OCCO)C(O)C3O)c2n1` (stereo unspecified) it is -4.03%. Turning to `OCC(Cc1ccccc1)Nc1nc(Oc2ccc3c(c2)CCC3)nc2c1ncn2Cc1ccc(-c2ccccc2)cc1` (stereo unspecified), the “activity change, negative = inhibition” value is 1.57%. `Cc1cc(-n2c(=O)[nH]c(=O)n(C)c2=O)ccc1Oc1ccc(SC(F)(F)F)cc1`: the “activity change, negative = inhibition” value is -0.829%. The figure for `C(#Cc1cccc(CN2CCOCC2)c1)CCN1CCCCC1` is -14%. Regarding `CNc1ccc([N+](=O)[O-])cc1-n1cnc(-c2ccc(C(F)(F)F)cc2)c1`, the “activity change, negative = inhibition” value is -4.42%. To `Clc1ccc2c(c1)C1=NCCN1c1c(-c3noc(C4CC4)n3)ncn1-2` belongs -7.63%; to `Cc1onc(-c2ccccc2)c1C(=O)N1CCN(c2ccc([N+](=O)[O-])cc2Cl)CC1`, 0.969%. To `CC(=O)O[C@]1(C(C)=O)CC[C@H]2[C@@H]3C[C@H](C)C4=CC(=O)C=C[C@]4(C)[C@@]3(F)[C@@H](O)C[C@@]21C` belongs 2.78%; to `CC(C)S(=O)(=O)NC[C@H](C)c1ccc(-c2ccc(CCNS(C)(=O)=O)cc2)cc1`, -2.71%. `CC(C)(N)c1ncc(-c2ccc(OC(F)(F)F)cc2)[nH]1`: the “activity change, negative = inhibition” value is 2.07%. On to `CCOC(=O)[C@H](CCc1ccccc1)CC1(C(=O)N[C@H]2CCc3ccccc3N(CC(=O)O)C2=O)CCCC1`, for which the “activity change, negative = inhibition” value was -0.971%. To `O=C(NCC1CCN(Cc2cccc(Cl)c2)CC1)[C@@H]1CCCN(c2ncnc3c2nc2n3CCCC2)C1` belongs 10.3%; to `COc1cc2c(Nc3cc(F)c(Cl)c(Cl)c3)ncnc2cc1OCC1CCCN(C)CCC1`, 18.9%; to `CON(C)C(=O)[C@H](O)[C@H](Cc1ccccc1)NC(=O)c1cc2cc(Cl)ccc2[nH]1`, -8.29%. In the case of `COC1CCN(c2cccc(-c3cc(NC(C)=O)nc(-n4nc(C)cc4C)n3)n2)CC1`, the “activity change, negative = inhibition” value is 0.693%. The figure for `CC(OC1OCCN(Cc2n[nH]c(=O)[nH]2)C1c1ccc(F)cc1)c1cc(C(F)(F)F)cc(C(F)(F)F)c1` (stereo unspecified) is 4.86%.

In the case of `CN(C)C(=O)NC1CCC(CCN2CCN(c3cccc(Cl)c3Cl)CC2)CC1` (stereo unspecified), the activity change, negative = inhibition is 8.14% [at 11.2 µM]. Turning to `CN(C)c1nc(Cc2ccc(NC(=O)c3ccc4ccccc4c3)cc2)nc(Cl)c1CC(=O)O`, the “activity change, negative = inhibition” value was -2.93%.
